GLP1R ag = agonists of human GLP-1 receptor. AID 624172. P43220. 0.007% of 380,000 active. Potency, µM (doses to about 45.6 µM), usual class: activators. HEK293 GLP-1R CRE-luciferase, luminescence, 4-6 h; cells express a hypersensitive GLP-1R form
RGS4 inh = human RGS4 inhibition; Transcreener GDP fluorescence polarization, RGS4-accelerated GTP hydrolysis; Potency, µM (titrated, usually from 114 µM), actives largely listed as inhibitors; 0.039% of 390,000 active; AID 504845; further: nearly all actives have a fitted effect of over 75% in size
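MLSMR compounds (23 nl, pin-transferred) preincubated 10 min at room temperature with a 500nM (2x) first reagent, then RGS4 at 900nM (2x) plus Transcreener GDP mix added; fluorescence polarization (620/688 nm) read before and after 90 min at 30 °C.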
HEK293 tox = cytotoxicity counter-screen for GLP-1 receptor inverse agonists. HEK293 cAMP-luciferase reporter cells, luminescence, 24 h. Potency, µM (titrated, usually from 38.3 µM), actives largely listed as inhibitors. 0.13% of 410,000 active;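 further: loss of luciferase light is scored as toxicity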
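Luminescence readout: signal drop marks cytotoxicity. Plated cells grew 12 h at 37 °C, 5% CO2, received 23 nL compound for 24 h, then got luciferase reagent, read after 12 min at RT.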
GLP1R inv ag = acts as inverse agonist at human GLP-1 receptor. P43220. HEK293 GLP-1R CRE-luciferase, luminescence, 24 h; GLP-1R form is constitutively active. Potency, µM (series often up to 38.3 µM), usual class: inhibitors. 1.6% of 410,000 active; further: nearly all actives have a fitted effect of over 55% in size
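Using stably transfected HEK293 (constitutively active GLP-1R, cAMP-luciferase reporter), compounds were incubated 24 hr and luciferase measured by luminescence.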
PTHR1 agonist = activates the human parathyroid hormone receptor PTHR1; HEK293 GP2 PTHR1 cells, GloSensor cAMP luminescence, 1 h; Potency, µM (doses to about 115 µM), usual class: activators; 0.075% of 410,000 active; Q03431; further: nearly all actives have a fitted effect of over 55% in size
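HEK-293-derived GP2 cells expressing PTHR1 and a GloSensor cAMP reporter, 3,000/well, plated overnight, given luciferin plus IBMX (each 0.5 mM as added) for 1 h at 37 °C, then compound for 1 h at 37 °C. Luminescence was read after 15 min at room temperature.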
GCN5L2 inh = GCN5L2 (KAT2A) acetyltransferase inhibition; Q92830; GCN5L2 HAT assay, ThioGlo1 CoA-SH fluorescence; Potency, µM (series often up to 58.9 µM), most hits filed as inhibitors; 0.21% of 390,000 active; AID 504327
Target sequence (Q92830 whole entry, looked up): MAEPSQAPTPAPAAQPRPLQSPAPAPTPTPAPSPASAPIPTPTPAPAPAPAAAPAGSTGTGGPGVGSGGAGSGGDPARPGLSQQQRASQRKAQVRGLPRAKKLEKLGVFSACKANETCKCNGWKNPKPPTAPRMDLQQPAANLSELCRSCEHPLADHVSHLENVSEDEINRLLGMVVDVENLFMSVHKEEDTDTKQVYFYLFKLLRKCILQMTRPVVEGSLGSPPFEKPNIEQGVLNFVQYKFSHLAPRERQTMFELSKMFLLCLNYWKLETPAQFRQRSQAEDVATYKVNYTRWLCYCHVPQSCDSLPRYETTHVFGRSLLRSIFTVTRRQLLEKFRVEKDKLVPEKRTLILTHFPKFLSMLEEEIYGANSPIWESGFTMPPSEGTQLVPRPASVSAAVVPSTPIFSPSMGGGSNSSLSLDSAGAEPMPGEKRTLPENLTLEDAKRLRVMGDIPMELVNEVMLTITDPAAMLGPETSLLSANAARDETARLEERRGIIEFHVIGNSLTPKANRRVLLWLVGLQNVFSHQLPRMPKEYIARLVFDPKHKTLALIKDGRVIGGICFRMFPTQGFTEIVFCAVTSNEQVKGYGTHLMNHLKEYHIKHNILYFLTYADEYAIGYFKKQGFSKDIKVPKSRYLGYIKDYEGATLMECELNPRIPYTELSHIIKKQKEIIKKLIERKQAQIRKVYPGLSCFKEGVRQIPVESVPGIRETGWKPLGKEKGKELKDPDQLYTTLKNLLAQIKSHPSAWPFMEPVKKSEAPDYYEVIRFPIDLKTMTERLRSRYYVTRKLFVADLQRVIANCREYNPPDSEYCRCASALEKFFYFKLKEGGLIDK
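qHTS, 1536-well. 20nM enzyme, pH 7.5 HEPES/EDTA/Tween-20 buffer; 15 min compound preinc., RT. Start: 75uM H3(1-25), 70uM AcCoA, 50uM ThioGlo1. Read Ex340/Em540 at t=0 (autofluorescence flag) and t=20 min.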
Hits are given with their value; [ ] = another dose, or the depositor's remark. Only some compounds are listed: those with a hit (about 1.8% of all), similar ones and a draw of the others. The call rests on the fitted dose curve; in most records, active means well fitted curve in the direction sought with a large enough effect; inconclusive means small, poorly fitted or top-dose-only effect, or another doubt; inactive means no such curve, though single readings can be large; an effect the other way counts as inactive or inconclusive.

How did O=C(N/N=C/c1ccc[nH]1)c1ccccc1OCc1ccc(F)cc1 do in these assays?
GLP1R ag: inactive; RGS4 inh: inactive; HEK293 tox: inactive; GLP1R inv ag: inactive; PTHR1 agonist: inactive; GCN5L2 inh: inactive

Results for CN(C)CC/C=C1\c2ccccc2Sc2cc(F)c(Cl)cc21 ?
GLP1R ag: inactive; RGS4 inh: inactive; HEK293 tox: inconclusive; GLP1R inv ag: 7.9µM; PTHR1 agonist: inactive

What do the screens show for `Cc1ccc(NC(=O)N2CCCC(c3nc(-c4ccc(F)cc4)no3)C2)cc1` (stereo not given)?
GLP1R ag: inactive; RGS4 inh: inactive; HEK293 tox: inconclusive; GLP1R inv ag: 7.9µM; PTHR1 agonist: inactive; GCN5L2 inh: inactive

Results for O=C(NCc1ccccc1CN1CCCC1)c1ccc(S(=O)(=O)Nc2ccccc2F)cc1 ?
GLP1R ag: inactive; HEK293 tox: inactive; GLP1R inv ag: inactive; PTHR1 agonist: inactive

How did COc1ccccc1CNc1nc2c(S(=O)(=O)c3ccccc3)nnn2c2ccc(Cl)cc12 do in these assays?
RGS4 inh: inactive; HEK293 tox: inactive; GLP1R inv ag: inactive; PTHR1 agonist: inactive; GCN5L2 inh: 25µM

How did O=C(COc1ccc(Cl)cc1Br)NC(=O)NCc1ccccc1 do in these assays?
GLP1R ag: inactive; RGS4 inh: inactive; HEK293 tox: inactive; GLP1R inv ag: inactive; PTHR1 agonist: inactive; GCN5L2 inh: inactive

Results for Cc1ccc(C(C)NC(=O)c2c(-c3ccccc3)noc2C)cc1C (stereo not given) ?
GLP1R ag: inactive; RGS4 inh: inactive; HEK293 tox: inactive; GLP1R inv ag: 7.94µM; PTHR1 agonist: inactive; GCN5L2 inh: inactive

What do the screens show for `CCN(CC)CCNC(=O)c1cc(Nc2ccc(OC)c(OC)c2)nc2ccccc12`?
GLP1R ag: inactive; RGS4 inh: inactive; HEK293 tox: inactive; GLP1R inv ag: inconclusive; PTHR1 agonist: inactive; GCN5L2 inh: inactive

Results for CN1CCC(C(=O)N2CCCC(C(=O)c3ccc4c5c(cccc35)CC4)C2)CC1 (stereo not given) ?
GLP1R ag: inactive; RGS4 inh: inactive; HEK293 tox: inactive; GLP1R inv ag: 8.9µM; PTHR1 agonist: inactive; GCN5L2 inh: inactive

How did Cc1oc(C(C)(C)C)cc1C(=O)Nc1cccc(C(=O)O)c1 do in these assays?
GLP1R ag: inactive; RGS4 inh: inactive; HEK293 tox: inactive; GLP1R inv ag: inactive; PTHR1 agonist: inactive; GCN5L2 inh: inactive

Results for O=C(NC1CCN(Cc2ccccc2)CC1)c1cccc(NS(=O)(=O)c2ccc(Br)cc2)c1 ?
GLP1R ag: inactive; RGS4 inh: inactive; HEK293 tox: inactive; GLP1R inv ag: 11µM; PTHR1 agonist: inactive

How did Cn1c(=O)c(=O)n(C)c2cc(N3CCCCC3)c(NS(=O)(=O)c3ccc([N+](=O)[O-])cc3)cc21 do in these assays?
GLP1R ag: inactive; RGS4 inh: inactive; HEK293 tox: inactive; GLP1R inv ag: inactive; PTHR1 agonist: inactive; GCN5L2 inh: inactive

Results for CCOC(=O)C1(CCc2ccccc2)CCN(Cc2nccn2CC)CC1 ?
GLP1R ag: inactive; RGS4 inh: inactive; HEK293 tox: 8.9µM; GLP1R inv ag: inconclusive; PTHR1 agonist: inactive; GCN5L2 inh: inactive

What do the screens show for `CC(=O)Oc1ccc(C(=O)Nc2cccc(C(=O)c3ccc(C)c(C)c3)c2)cc1`?
GLP1R ag: inactive; RGS4 inh: inactive; HEK293 tox: inconclusive; GLP1R inv ag: 12.6µM; PTHR1 agonist: inactive; GCN5L2 inh: inactive

What do the screens show for `Cc1c(N(C)C)nc2ccccc2c1N`?
GLP1R ag: inactive; RGS4 inh: inconclusive; HEK293 tox: inactive; GLP1R inv ag: inactive; PTHR1 agonist: inactive; GCN5L2 inh: inactive

Results for Cn1cccc1/C=N\NC(=O)C1COc2ccccc2O1 (stereo not given) ?
GLP1R ag: inactive; RGS4 inh: inactive; HEK293 tox: inactive; GLP1R inv ag: inactive; PTHR1 agonist: inactive; GCN5L2 inh: inconclusive

What do the screens show for `Cc1ccccc1CN1CCN(C(=O)[C@H]2O[C@@H](n3cnc4c(N)ncnc43)[C@H](O)[C@@H]2O)CC1`?
GLP1R ag: inactive; HEK293 tox: inactive; GLP1R inv ag: inactive; PTHR1 agonist: inactive

What do the screens show for `CCCCCOc1ccc(Br)cc1CSC(=N)N`?
GLP1R ag: inactive; RGS4 inh: inactive; HEK293 tox: 10µM; GLP1R inv ag: inconclusive; PTHR1 agonist: inactive; GCN5L2 inh: inactive

How did COc1cccc(NC(=S)NC2CC(C)CC(C)(C)C2)c1 (stereo not given) do in these assays?
GLP1R ag: inactive; HEK293 tox: inconclusive; GLP1R inv ag: 8.91µM; PTHR1 agonist: inactive

What do the screens show for `COc1cccc(N/C(SCc2ccccc2F)=C(/C#N)C(=O)NCc2cccs2)c1`?
GLP1R ag: inactive; RGS4 inh: inactive; HEK293 tox: inactive; GLP1R inv ag: 5.01µM; PTHR1 agonist: inactive; GCN5L2 inh: inactive

Results for COc1cccc(OCc2cc(C(=O)N(Cc3ccccc3)CC3CC3)no2)c1 ?
GLP1R ag: inactive; RGS4 inh: inactive; HEK293 tox: inactive; GLP1R inv ag: 8.91µM; PTHR1 agonist: inactive; GCN5L2 inh: inactive

How did CCOc1ccc(-c2noc(CCC(=O)NC3CCCCC3)n2)cc1OC do in these assays?
GLP1R ag: inactive; RGS4 inh: inactive; HEK293 tox: inactive; GLP1R inv ag: inactive; PTHR1 agonist: inactive; GCN5L2 inh: inactive

What do the screens show for `COc1ccc(N=C(c2ccccc2)c2c(C)[nH]n(-c3ccccc3)c2=O)c(OC)c1`?
GLP1R ag: inactive; RGS4 inh: inactive; HEK293 tox: inactive; GLP1R inv ag: 7.9µM; PTHR1 agonist: inactive; GCN5L2 inh: inactive

How did COc1ccc(N2CCN(CCNC(=O)c3ccc4c(c3)[nH]c(=S)n3c5ccccc5nc43)CC2)cc1 do in these assays?
GLP1R ag: inactive; RGS4 inh: inactive; HEK293 tox: inactive[7.66 µM]; GLP1R inv ag: inactive[7.66 µM]; PTHR1 agonist: inactive; GCN5L2 inh: inactive

Results for CCC(O)(CC)C(=O)N(Nc1ccc(C)cc1)c1ccc(C)cc1 ?
GLP1R ag: inactive; RGS4 inh: inactive; HEK293 tox: inactive; GLP1R inv ag: 8.9µM; PTHR1 agonist: inactive; GCN5L2 inh: inactive

Assay outcomes deposited in PubChem by National Center for Advancing Translational Sciences (NCATS).
